Assay outcomes from PubChem BioAssay.
This is a sample that favours compounds with a hit; in the whole collection about 5.7% have one here.
GLP1R inv ag – GLP-1 receptor (human) inverse agonism; Potency, µM (series often up to 38.3 µM), for inactives: at the highest dose activity change, negative = inhibition, usual class: inhibitors; P43220; AID 624417; HEK293 GLP-1R CRE-luciferase, luminescence, 24 h; GLP-1R form is constitutively active; 410,000 compounds, 1.6% hits; also: potency is read from the fitted curve at half-maximal effect; % is scaled to controls: 0 for no effect and ±100 for the full control effect; nearly all actives have a fitted effect of over 55% in size
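HEK293 cells stably co-expressing a cAMP-responsive luciferase reporter and constitutively active GLP-1R were seeded, incubated 12 h, then exposed to compounds for 24 h at 37 C. Luminescence was read 12 min after detection reagent; inverse agonists lower signal.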
D3 ag – D3 dopamine receptor (human) agonism; P35462; D3R DiscoveRx beta-arrestin cells, luminescence, 90 min; max activation, %; 410,000 compounds, 0.58% hits; AID 652048; in the data active = max activation above about 30%; also: 0% is about no effect
Target sequence (P35462 whole entry, looked up): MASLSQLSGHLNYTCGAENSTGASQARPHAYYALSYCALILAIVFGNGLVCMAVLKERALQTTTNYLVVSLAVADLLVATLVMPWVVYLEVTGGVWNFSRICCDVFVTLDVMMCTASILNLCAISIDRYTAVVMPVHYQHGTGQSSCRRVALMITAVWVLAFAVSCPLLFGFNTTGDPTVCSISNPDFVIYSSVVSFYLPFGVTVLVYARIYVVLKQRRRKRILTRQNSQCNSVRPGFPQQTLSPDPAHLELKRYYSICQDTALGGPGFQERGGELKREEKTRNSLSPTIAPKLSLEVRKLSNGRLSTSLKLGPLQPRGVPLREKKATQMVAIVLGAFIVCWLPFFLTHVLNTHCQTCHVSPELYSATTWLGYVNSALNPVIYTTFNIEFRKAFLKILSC
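Agonist-mode cell screen: cells plated at 1500/well and incubated overnight at 37 °C, then exposed to library compounds for 90 min at 37 °C. Detection reagent was added for 30–60 min at room temperature, and luminescence was read.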
GLP-1R agonist – agonists of human GLP-1 receptor; HEK293 GLP-1R CRE-luciferase, luminescence, 4-6 h; cells express a hypersensitive GLP-1R form; P43220; Potency, µM (titrated, usually from 45.6 µM), without a hit: top-dose activation, usual class: activators; 380,000 compounds, 0.007% hits; also: potency is read from the fitted curve at half-maximal effect; % of control where 0% means no effect
D3 antag – antagonists of human D3 dopamine receptor; P35462; D3R cells, DiscoveRx beta-arrestin luminescence, antagonist mode; hits give low values; max response, negative = inhibition, %; 360,000 compounds, 2.5% hits; in the data active = max response below about -50%; inconclusive = no clear call, values can overlap the other calls; also: % is scaled to controls: 0 for no effect and ±100 for the full control effect
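Cells plated overnight at 1500 cells/well, then exposed to library compounds with dopamine controls for 90 minutes at 37 degrees C. DiscoveRx reagent added for 30–60 minutes at room temperature; luminescence read, quantitative HTS format.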
ClpP mod – qHTS Assay for Activators of ClpP; 340,000 compounds, 1.9% hits; AID 651965, 2013; Potency, µM (titrated, usually from 57.5 µM), for inactives: top-dose activity change, negative = active; purified B. subtilis ClpP, FRET peptide cleavage, 20 min; active = well fitted falling curve with a large enough effect; inconclusive = small, poorly fitted or top-dose-only effect; inactive = no such curve, though single readings can be large or run the other way; also: potency is read from the fitted curve at half-maximal effect; the source files actives as falling curves though it sought activators and does not explain the sign; nearly all actives have a fitted effect of over 65% in size
Target sequence (P80244 whole entry, looked up): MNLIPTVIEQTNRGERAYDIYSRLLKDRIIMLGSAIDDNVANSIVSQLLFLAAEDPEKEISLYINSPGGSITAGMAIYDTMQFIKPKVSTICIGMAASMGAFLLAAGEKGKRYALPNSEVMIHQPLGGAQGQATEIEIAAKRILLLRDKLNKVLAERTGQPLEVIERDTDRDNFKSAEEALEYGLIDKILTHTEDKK
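Buffer: 100 mM Tris/HCl pH8, 100 mM KCl, 0.05% low protease BSA, 2.5% glycerol, 0.01% Tween-20. ClpP 10 microg/mL final; 20 min RT; delta FRET normalized to ADEP and DMSO controls.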
GLP1R cytotox – cytotoxic in the GLP-1 receptor inverse agonist counter-screen; HEK293 cAMP-luciferase reporter cells, luminescence, 24 h; Potency, µM (titrated, usually from 38.3 µM), without a hit: at the highest dose activity change, negative = inhibition, most hits filed as inhibitors; 410,000 compounds, 0.13% hits; AID 624418;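 also: loss of luciferase light is scored as toxicity; potency is read from the fitted curve at half-maximal effect; % is scaled to controls: 0 for no effect and ±100 for the full control effect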
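Compound-treated cells are incubated 24 hr at 37 deg C under 5% CO2 after a 12 hour attachment period, then luciferase detection reagent is added and luminescence is measured following 12 min at room temperature; lowered signal indicates toxicity.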
Active calls of the source: *; [ ] = dose if it differs, or a comment. Unless noted, calls follow the shape of the dose curve; as a rule, active = well fitted curve in the direction sought with a large enough effect; inconclusive = small, poorly fitted or top-dose-only effect, or another doubt; inactive = no such curve, though single readings can be large; an effect the other way counts as inactive or inconclusive.

`CCc1ccc(CN2CCN(c3ncccn3)CC2)cc1` gave GLP1R inv ag -24.9%, D3 ag 60.6*, GLP-1R agonist -3.8%, D3 antag inconclusive, ClpP mod 0.3% and GLP1R cytotox -25.9%.
For OCCO[C@@H]1[C@@H](O)[C@H](O)[C@@H](CO)O[C@@H]1O the results were D3 ag 7.4.
COc1ccc(CN2CCC3CC2c2cc(Cl)ccc23)cc1 (stereo not drawn) was read as GLP1R inv ag inconclusive, D3 ag -71.7, GLP-1R agonist 7.5%, D3 antag -59.1*, ClpP mod 0.1% and GLP1R cytotox -6.6%.
Screening CC(N=C1NS(=O)(=O)c2ccccc21)C(=O)NCCCc1ccccc1 (stereo not drawn) returned GLP1R inv ag -0.6%, D3 ag -17.3, GLP-1R agonist -1.7%, D3 antag -4.2, ClpP mod 0.7% and GLP1R cytotox -22.3%.
Cc1ccc(OCCNc2cc(N3CCN(CCO)CC3)ccc2[N+](=O)[O-])cc1C was read as GLP1R inv ag inconclusive, D3 ag -8.6, GLP-1R agonist -1.1%, D3 antag -56.0*, ClpP mod -11.6% and GLP1R cytotox -27.9%.
Screening Cc1nn(-c2ccccc2)c2[nH]c(=O)cc(C(F)F)c12 returned GLP1R inv ag 18.7%, D3 ag 3.5, GLP-1R agonist -5.2%, D3 antag 5.7, ClpP mod -5.7% and GLP1R cytotox 4.0%.
COc1ccc(NC(=O)NCCCN2CCN(c3cc(C)ccc3C)CC2)cc1 was read as GLP1R inv ag inconclusive, D3 ag -5.9, GLP-1R agonist -3.1%, D3 antag -107.8*, ClpP mod 0.6% and GLP1R cytotox 3.7%.
Cc1ccc(CN(C)C(=O)CN2C(=O)NC(c3ccccc3)(c3ccccc3)C2=O)c(C)c1 was read as GLP1R inv ag 3.55µM*, D3 ag 1.7, GLP-1R agonist -1.2%, D3 antag 3.4, ClpP mod 2.4% and GLP1R cytotox -15.1%.
For COc1cc(OC)cc(-c2c(-c3ccc(F)cc3)c3cc(Br)ccc3n2C)c1 the results were GLP1R inv ag 7.94µM*, D3 ag -11.9, GLP-1R agonist -3.5%, D3 antag -8.8, ClpP mod 4.6% and GLP1R cytotox -20.6%.
For CCCCOn1c(C)c(C(=O)OCC)c2c3nonc3ccc21 the results were GLP1R inv ag -4.2%, D3 ag -5.4, GLP-1R agonist -2.7%, D3 antag 0.0, ClpP mod 17.8µM* and GLP1R cytotox 5.1%.
O=C(Nc1ccc(F)c(Cl)c1)c1cc(S(=O)(=O)N2CCCc3ccccc32)ccc1F was read as GLP1R inv ag inconclusive, D3 ag -9.8, ClpP mod -23.0% and GLP1R cytotox 1.5%.
COc1ccc(N2CCN(CC(=O)Nc3ccc(C)cc3)CC2)cc1 was read as GLP1R inv ag inconclusive, D3 ag -4.6, GLP-1R agonist 9.2%, D3 antag -17.5, ClpP mod -5.5% and GLP1R cytotox 0.0%.
Screening Nc1nc(NC(=O)c2cccc(S(=O)(=O)N3CCCCCC3)c2)nc(-c2ccccc2)n1 returned GLP1R inv ag 7.5%, D3 ag 34.1*, GLP-1R agonist 2.6%, D3 antag -17.6, ClpP mod 1.3% and GLP1R cytotox -3.5%.
Cc1ccc(S(=O)(=O)N2CCCCC2)cc1NC(=O)COC(=O)C1(C)CC1(Cl)Cl (stereo not drawn) was read as GLP1R inv ag 7.94µM*, D3 ag 9.4, GLP-1R agonist 9.6%, D3 antag 28.8, ClpP mod -0.7% and GLP1R cytotox -7.0%.
Screening Cc1c(OCC(=O)OC(C)(C)C)ccc2c3c(c(=O)oc12)CCC3 returned GLP1R inv ag -12.3%, D3 ag 12.1, GLP-1R agonist 6.2%, D3 antag 77.0, ClpP mod 28.2µM* and GLP1R cytotox 11.0%.
CCOC(=O)c1cnn2c(C)cc(-c3ccc(F)cc3)nc12 was read as GLP1R inv ag 9.1%, D3 ag 0.3, GLP-1R agonist 14.2%, D3 antag 11.2, ClpP mod 28.2µM* and GLP1R cytotox 18.8%.
COc1ccc(N(C(=O)Cc2cccs2)C(C(=O)NC2CCCC2)c2ccncc2)cc1OC (stereo not drawn) was read as GLP1R inv ag 8.9%, D3 ag -32.4, GLP-1R agonist 4.4%, D3 antag -9.9, ClpP mod inconclusive and GLP1R cytotox 12.2%.
Cc1ccc(C(=O)NCCc2ccccc2)cc1S(=O)(=O)N1CCOCC1 was read as GLP1R inv ag -3.7%, D3 ag 1.8, GLP-1R agonist 15.3%, D3 antag -2.6, ClpP mod -0.3% and GLP1R cytotox inconclusive.
`Cc1ccc(NC(=O)c2cc(C(C)(C)C)nn2Cc2ccccc2)cc1` gave GLP1R inv ag 3.98µM*, D3 ag 16.8, GLP-1R agonist -22.4%, D3 antag 50.9, ClpP mod -2.0% and GLP1R cytotox -20.1%.
Screening S=c1nc(-c2ccccn2)c(-c2ccccn2)n[nH]1 returned GLP1R inv ag 21.7%, D3 ag -11.3, GLP-1R agonist -6.1%, D3 antag -77.9*, ClpP mod -17.0% and GLP1R cytotox 0.4%.
For C[C@H](CO)N1C[C@H](C)[C@H](CN(C)S(=O)(=O)c2ccc(F)cc2)OCc2cnnn2CCCC1=O the results were GLP1R inv ag 4.0%, D3 ag 4.1, GLP-1R agonist 7.7%, D3 antag 10.4, ClpP mod -0.6% and GLP1R cytotox -22.8%.
Screening CC(C)CC(=O)Nc1ccc(S(=O)(=O)Nc2cc3c(cc2N2CCOCC2)n(C)c(=O)c(=O)n3C)cc1 returned GLP1R inv ag 10.2%, D3 ag 3.7, ClpP mod -21.8% and GLP1R cytotox -5.3%.
`CCOC(=O)c1c(-c2cccc([N+](=O)[O-])c2)cn2ccccc12` gave GLP1R inv ag 5.8%, D3 ag -5.4, GLP-1R agonist inconclusive, D3 antag 19.7 and GLP1R cytotox -1.5%.
`COc1ccccc1CNC(=O)c1cnc2sc(N3CCCCC3)nn2c1=O` gave GLP1R inv ag -4.1%, D3 ag 9.7, ClpP mod 3.9% and GLP1R cytotox -9.4%.
